Measured values: PubChem BioAssay AID2284360 (EPA ToxCast)
Records with an inconclusive call do not appear. Activity calls are given as the source filed them. How the source made its calls: active means hit-call score of the fitted dose curve at least 0.9, where 1 is the maximum; inconclusive means response in the unintended direction; inactive means score below 0.9.

Test: ATG_M_19_EcoTox2: Attagene TRANS-FACTORIAL EcoTox-2 HepG2 Assay for M19 Transcription Factor (Internal Marker)
Procedure: ATG_EcoTox2 is a cell-based, multiplexed assay created by modifying the existing Attagene TRANS-FACTORIAL system to include a panel of nuclear receptors from some or all the following species: human (Homo sapiens), african clawed frog (Xenopus laevis), rainbow trout (Oncorhynchus mykiss), japanese medaka (Oryzias latipes), and zebrafish (Danio rerio). The ECOTOX2-FACTORIAL format uses HepG2, a human liver cell line, with measurements taken at 24 hours after chemical dosing in a 24-well plate. ATG_M_19_EcoTox2 is one of 29 assay components calculated in the ATG_EcoTox2 assay. It is designed to make measurements of mRNA induction, a form of inducible reporter, as detected with fluorescence intensity signals by Reverse transcription polymerase chain reaction (RT-PCR) and Capillary electrophoresis technology.The assay endpoint ATG_M_19_EcoTox2 was analyzed in the positive analysis fitting direction relative to DMSO as the negative control and baseline of activity. Using a type of inducible reporter, measures of mRNA for gain-of-signal activity can be used to understand the background control at the transcription factor-level as they relate to the gene. Furthermore, this assay endpoint can be referred to as a secondary readout, because this assay has produced multiple assay endpoints where this one serves a background control function. […]
Human liver HepG2 cells are transiently transfected with multiple reporter transcription units (MRTUs) in 6-well plates using FuGene 6 reagent (Roche; 3 ml FuGene/1 mg DNA). […] A major difference between the CIS and TRANS system is that in CIS activities of endogenous TFs are measured, whereas the TRANS assay evaluates changes in activities of exogenous, chimeric NR-Gal4 proteins. […] The fragments were purified using Qiaquick PCR columns (Qiagen), analyzed on an ABI 3130xL genetic analyzer (Applied Biosystems) with peak positions identified by using a set of X-rhodamine (ROX)-labeled MapMarker1000 molecular weight standards (BioVentures). […]

Structure (SMILES)	outcome
[Cl][Sn]([c]1ccccc1)([c]1ccccc1)[c]1ccccc1	inactive
CCCCOCN(C(=O)CCl)c1c(CC)cccc1CC	inactive
O=S(=O)(O)C(F)(F)C(F)(F)C(F)(F)C(F)(F)C(F)(F)C(F)(F)F	inactive
